Data taken from PubChem BioAssay AID1851 (National Center for Advancing Translational Sciences (NCATS), 2009).
Several values for one entry are separate records, joined by “and”; a condition that tells them apart may be missing. Identical values can stand only once. Among all 16,000 compounds or so, about 2,600 (16%) were called active. Another 20% or so got no clear call; they are omitted. These entries were drawn from the full list. Unmarked numbers belong to inactive results. The call rests on the fitted dose curve; in most records, active means well fitted curve in the direction sought with a large enough effect; inconclusive means small, poorly fitted or top-dose-only effect, or effect the other way; inactive means no such curve, though single readings can be large or run the other way.

target: Cytochrome P450 2D6 (Homo sapiens) (UniProt P10635); experiment: Cytochrome panel assay with activity outcomes; conditions: recombinant CYP, pro-luciferin dealkylation, luminescence, p450-cyp2d6; series mostly up to 57.1 µM
Sequence (P10635 whole entry, looked up): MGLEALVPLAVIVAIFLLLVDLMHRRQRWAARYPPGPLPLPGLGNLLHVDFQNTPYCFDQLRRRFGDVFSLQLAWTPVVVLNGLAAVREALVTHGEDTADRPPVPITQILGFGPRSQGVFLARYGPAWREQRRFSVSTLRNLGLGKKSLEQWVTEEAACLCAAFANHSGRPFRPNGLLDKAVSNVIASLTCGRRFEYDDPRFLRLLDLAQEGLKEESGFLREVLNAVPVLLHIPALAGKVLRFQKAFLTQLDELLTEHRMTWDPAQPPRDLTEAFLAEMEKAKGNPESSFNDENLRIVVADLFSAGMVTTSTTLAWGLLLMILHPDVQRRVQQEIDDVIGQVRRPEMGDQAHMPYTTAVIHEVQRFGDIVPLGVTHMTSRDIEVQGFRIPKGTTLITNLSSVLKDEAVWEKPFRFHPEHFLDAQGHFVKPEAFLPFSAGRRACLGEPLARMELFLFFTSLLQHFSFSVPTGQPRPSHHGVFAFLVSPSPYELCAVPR
On the % scale 0 is the no-effect control and ±100 the full control effect.

SMILES	activity, negative = inhibition	AC50
Cc1ccc2nc(C3CCCN(C(=S)Nc4ccccc4C)C3)[nH]c2c1 (configuration not stated)	–	2 µM (active)
Cc1sc(NC(=O)C2C3CCC(O3)C2C(=O)O)c(C(=O)OC(C)C)c1-c1ccc(Cl)cc1 (configuration not stated)	–	inactive
CN1CCN(c2ncc3nc(-c4ccc(Cl)cc4)c(=O)n(C4CC4)c3n2)CC1	–	inactive
Cc1cnc(CNc2ncncc2-c2cccc(C#N)c2)cn1	–	inactive
COCCNc1ccnc(-c2c(C)noc2C)n1	–	inactive
COc1cc(C)ccc1OCCCOc1ccccc1Br	–	inactive
Cc1cc([N+](=O)[O-])nn1Cc1ccccc1F	–	inactive
CCCOc1ccc(-c2nc(N)n[nH]2)cc1	–	inactive
Cn1cc(-c2nc3cnc(Oc4ccccc4)nc3n(Cc3cccs3)c2=O)c2ccccc21	–	inactive
O=C(O)C/C(=C\c1ccco1)C(=O)O	1.84% [at 11.4 µM]	–
Cn1cc(-c2nc3cnc(Oc4ccccc4)nc3n(C)c2=O)c2ccccc21	–	inactive
Cc1ccc(Sc2c([N+](=O)[O-])ncn2C)cc1	–	inactive
Cc1ccc(OCC(=O)NC2=NCCS2)cc1	–	inactive
CC(=O)Nc1nonc1NC(=O)c1ccc(C(C)(C)C)cc1	–	10 µM (active)
C/C(=N\OC(=O)c1ccc(F)cc1)c1nccs1	–	12.6 µM (active)
CN(C)CC[C@@H](c1ccccc1)c1ccccn1	–	inactive
COc1ccc(-c2nc3cnc(N4CCN(C)CC4)nc3n(Cc3cccs3)c2=O)cc1	–	inactive
CCOC(=O)c1c(-c2ccc(OC)cc2)csc1NC(=O)CCN1C(=O)c2ccccc2C1=O	–	inactive
CC1=CC(=O)C=CC1(C)C(Cl)(Cl)Cl (configuration not stated)	–	inactive
CCCC(=O)Nc1nnc(SCC(=O)NCc2cccs2)s1	–	inactive
CC(C)CC(C(=O)NCC1CCCO1)N(C(=O)Cn1nnc(-c2ccc(F)cc2)n1)c1ccccc1F (configuration not stated)	–	20 µM (active)

SMILES	activity, negative = inhibition	AC50
Cc1cnc(NC(=O)CSc2ccc(Cl)cc2)s1	–	3.98 µM (active)
Cn1c(Oc2ccccc2)c(C=O)c2ccccc21	–	inactive
COc1ccc(C(=O)n2c(SC)nc3cc4c(cc32)OCCO4)cc1	–	inactive
CNc1nc(NCCOC23CC4CC(CC(C4)C2)C3)nc(OCC(F)(F)F)n1	–	inactive
COc1ccc2c(Cl)cc(NC(=S)Nc3ccccc3)nc2c1	-18.8% [at 11.4 µM]	–
O=C(c1ccc2c(c1)N(Cc1ccc(F)cc1)C(=O)CS2)N1CCOCC1	–	inactive
CC(C)OC(=O)c1cccc(C(=O)Oc2ccc(Br)cc2)n1	–	inactive
O=C(Oc1ccccc1)N1CCC2(CC1)CCN(c1ncccn1)CC2	–	inactive
Cc1ccccc1Oc1ccc(-c2nc(N)nc(N)n2)cc1	–	inactive
COCCn1c(=O)c(C)nc2cnc(Nc3cccc(OC)c3)nc21	–	inactive
COC(=O)C/C=C\[C@@H](C)[C@@H](/C=N\O[C@@H](C)c1cc(-c2c(C)cc(C)cc2C)no1)NS(=O)(=O)c1ccc(C)cc1	10.9% [at 11.4 µM]	–
Cc1cc(Oc2ccc(-c3ccccc3)cc2)nc(N2CCOCC2)n1	–	inactive
O=C(NCCc1c[nH]c2ccccc12)[C@@H]1C[C@H]1[C@@H](NP(=O)(c1ccccc1)c1ccccc1)c1ccccc1	–	inactive
C[C@@H](C[N+](C)(C)C)OC(N)=O	–	inactive
CC(C)=CCNc1ncnc2nc[nH]c12	10.2% [at 11.4 µM]	–
N=C(N)SCCc1cnc[nH]1	–	25.1 µM (active) and 6.31 µM (active)
Cc1ccccc1-c1cncnc1NC1CCNCC1	–	10 µM (active)
CCOCCCNC(=O)C1CCN(S(=O)(=O)N2CC(C)CC(C)C2)CC1 (configuration not stated)	–	inactive
Cn1c(=O)[nH]c(=O)c2c1nc(CN1CCOCC1)n2Cc1ccccc1	–	inactive
N#CC(C#N)=C(N)/C(C#N)=C/c1ccc(O)cc1	–	inactive
Cc1nc(SCC(=O)Nc2c(C)n(C)n(-c3ccccc3)c2=O)nc(C)c1C	–	inactive

SMILES	activity, negative = inhibition	AC50
COCCN(C(=O)Nc1ccc(OC)cc1OC)C1CCN(C(C)=O)CC1	–	inactive
C/C(=N\Nc1nnc(C)c(=O)[nH]1)C(=O)O	–	inactive
COc1ccc(CNc2ncnc3ccc(-c4ccccc4CN(C)C)cc23)c(OC)c1	–	1.26 µM (active)
COC(=O)c1cc(C#N)c(NCc2ccc(Cl)cc2Cl)nc1C	–	inactive
CCOc1ccc(-n2c(SCC(=O)Nc3ccc(OC)cc3OC)nc3c(c2=O)SCC3)cc1	–	2.24 µM (active)
Cn1cccc1C(=O)N1CCC2(CC1)CN(c1cccc(-c3ccccc3)c1)C2	–	inactive
COc1ccc(-n2c(N)c(C(=O)NCc3ccco3)sc2=S)cc1	–	inactive
CCOC(=O)CSC1=NC(=O)/C(=C\c2ccc(Cl)cc2)S1	–	inactive
CC(C)(C)CNCCO	17.6% [at 11.4 µM]	–
CCOc1cc(/C=N/O)cc(Cl)c1OC	–	inactive
NC1=N[C@H](c2ccc(Cl)cc2)N(c2ccc(S(=O)(=O)Nc3ncccn3)cc2)C(N)=N1	-2.11% [at 11.4 µM]	–
O=C(O)CSc1cc(-c2ccccc2)nc2ccccc12	3.96% [at 11.4 µM]	–
CN1/C(=C\C=[N+](C)c2ccccc2)C(C)(C)c2ccccc21	–	0.316 µM (active)
O=C(O)c1ccc(CSc2nc3ccccc3o2)cc1	–	inactive
C=CC[C@@H]1C=C[C@H](O/N=C(\C)CCN2CCCCc3nc(C)c(C)cc32)[C@H](CO)O1	–	3.98 µM (active)
CC[N+](CC)(CC)CCOc1cccc(OCC[N+](CC)(CC)CC)c1OCC[N+](CC)(CC)CC	–	inactive
Cc1ccc(S(=O)(=O)CC#CCOC(=O)c2ccc([N+](=O)[O-])cc2)cc1	–	12.6 µM (active)
CC(C)(C)c1ccc(COC(=O)CNC(=O)CNC(=O)Cc2ccccc2)cc1	–	inactive
O=S(=O)(c1ccccc1)N1CCN(c2cc(-c3ccccc3)nc3ncnn23)CC1	–	inactive
CCCNC(=O)OC[C@H]1O[C@@H](CCO/N=C2/[C@H]3O[C@@H]3[C@@H](O)[C@H]3[C@H]2CCn2c(=O)n(-c4ccccc4)c(=O)n23)C=C[C@@H]1Oc1ccc(OC)cc1	10.6% [at 11.4 µM]	–
